From paper PMC5540273 (PLoS ONE, 2017)

These molecules were tested on BMPR2. Details: concentration: 1 μM,replicates: in singlicate; n = 1.
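Note: KINOMEscan kinase panel screen.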

| SMILES | %Inh |
| --- | --- |
| OCCn1cc(-c2cnc3nnn(Cc4ccc5ncccc5c4)c3n2)cn1 | 0% |
| CCN1CCN(CCCC(=O)Nc2n[nH]c3nc(-c4ccc(O)cc4)c(Br)cc23)CC1 [SB-731579] | 12% |
| C[C@@H]1CNc2c(sc3ccc4nc(-c5ccncc5)ccc4c23)C(=O)N1 | 0% |
| COc1cccc(CNC(=O)NC2CCN(c3ccnc(Nc4cc(OC)c(OC)c(OC)c4)n3)C2)c1 (stereo not shown) [GSK1379765] | 23% |
| CCn1c(-c2nonc2N)nc2cncc(CNC3CCNCC3)c21.Cl [SB-747651] | 17% |
| O=C(NCC1CC1)c1ccc(-c2cc(C(=O)NC3CC3)ccc2F)cc1 [GW810445] | 15% |
| COc1cccc(OC)c1C(=O)Nc1cccc(-c2nn3ccccc3c2-c2ccnc(Nc3cccc(F)c3)n2)c1 [GSK361065] | 0% |
| Cn1cc(-c2cccc3c(N)c(C(N)=O)nnc23)cn1 | 72% |
| CC(C)S(=O)(=O)N1CCN(Cc2ccc3c(c2)nc(NC(=O)c2ccsc2)n3C[C@H](O)c2ccccc2)CC1 [GW635815] | 50% |
| Cc1ccc(CC(=O)N2CCc3cc(-c4cn(C)c5ncnc(N)c45)ccc32)cc1 [GSK2634758] | 0% |
| CCn1c(-c2nonc2N)nc2cncc(Br)c21 [SB-738004] | 58% |
| O=C(Nc1ccccc1)c1cccc(Oc2ccc3nccn3n2)c1 | 22% |
| COC(=O)Nc1nc2cc(Oc3ccc(NC(=O)Nc4cc(C(F)(F)F)ccc4Cl)cc3)ccc2[nH]1.Cl [GW697465] | 21% |
| O=C1NCCc2[nH]c(-c3ccncc3)cc21 | 43% |
| CNC(=O)c1ccccc1Nc1nc(Nc2cccc(CS(C)(=O)=O)c2)ncc1C.O=CO [GSK1520489] | 99.3% |
| O=C(Nc1cccc(Oc2ccc3nccn3n2)c1)Nc1cccc(C(F)(F)F)c1 | 0% |
| COc1ccc(Nc2nccc(N3CCC(NC(=O)c4cccc(C#N)c4)C3)n2)cc1 (stereo not shown) [GSK1379730] | 0% |
| COc1cc2nccc(Nc3ccc(Oc4ccccc4)cc3)c2cc1OC.Cl [GI261656] | 7% |
| C[C@@H](Oc1cc(-n2cnc3ccc(-c4ccncc4)cc32)sc1C(N)=O)c1ccccc1Cl [GSK483724] | 3% |

| SMILES | %Inh |
| --- | --- |
| CC(=O)Nc1ccc(-c2cc3ncnc(SCC(=O)O)c3s2)cc1 | 7% |
| NC(=O)c1ccc(-c2cc3ncnc(SCC(=O)O)c3s2)cc1 | 0% |
| COc1cc(Nc2nccc(N3CCC(NC(=O)c4cccc(C#N)c4)C3)n2)cc(OC)c1OC (stereo not shown) [GSK1379751] | 11% |
| Cn1ccc2ncnc(Oc3ccc(NC(=O)Nc4cc(C(C)(C)C)on4)c(Cl)c3)c21 | 5% |
| Cn1ccc2ncnc(Oc3ccc(NC(=O)Nc4cccc(C(F)(F)F)c4)c(F)c3)c21 | 0% |
| CC(=O)Nc1nc2cnc(Nc3cc(NC(=O)c4cccc(CC(C)(C)C#N)c4)ccc3C)nc2s1 | 0% |
| c1ccc(Oc2ccc(Nc3ccnc4ccc(-c5ccccn5)cc34)cc2)cc1 [GW407034] | 26% |
| COC(=O)c1cccc(NC(=O)NC2CCN(c3ccnc(Nc4cc(OC)c(OC)c(OC)c4)n3)C2)c1 (stereo not shown) [GSK1379767] | 26% |
| Cc1cccc(-c2nc(Nc3ccncc3)c3sccc3n2)n1 [GW869641] | 37% |
| CC(=O)c1c(-c2ccncc2)[nH]c(-c2ccncc2)c1C [GW493036] | 24% |
| Cc1nnc(-c2ccc3occ(-c4ccc(S(C)=O)cc4)c3n2)o1 (stereo not shown) | 0% |
| Cc1ccc2c(-c3ccnc(Nc4ccc(C(F)(F)F)cc4)n3)cnn2n1 [GW819776] | 32% |
| Cn1ccc2ncnc(Oc3ccc(NC(=O)Nc4cncc(C(F)(F)F)c4)c(Cl)c3)c21 | 0% |
| Cl.Nc1n[nH]c2cc(-c3ccccn3)ccc12 [GSK2189892] | 0% |
| C[C@@H](Oc1cc(-n2cnc3cc(-c4cnn(C)c4)ccc32)sc1C(N)=O)c1ccccc1Cl [GSK580432] | 0% |
| CN1CCN(CCCNc2nccc(-c3c(-c4ccc(F)cc4)nn4cc(C(N)=O)ccc34)n2)CC1 [GW622475] | 0% |
| O=C(Nc1n[nH]c2cc(-c3ccco3)ccc12)C1CC1 [SB-737447] | 0% |
| NC(=O)Nc1sc(-c2ccc(F)cc2)cc1C(N)=O [GW789449] | 78% |
